Measured values taken from PubChem BioAssay (NCATS).
Results filed as inconclusive are left out. Active and inactive are the calls of the source. Unless noted, calls follow the shape of the dose curve; as a rule, active = well fitted curve in the direction sought with a large enough effect; inconclusive = small, poorly fitted or top-dose-only effect, or another doubt; inactive = no such curve, though single readings can be large; an effect the other way counts as inactive or inconclusive.

Experiments:
[1] = biological target: Lysosomal acid glucosylceramidase (Homo sapiens) (UniProt P04062); assay: Glucocerebrosidase-p2 (AID 348; in the data active = potency below about 10 µM; also: potency is read from the fitted curve at half-maximal effect); conditions: purified GBA, blue fluorogenic substrate, 40 min
Sequence of Lysosomal acid glucosylceramidase (Homo sapiens) (P04062 whole entry, looked up): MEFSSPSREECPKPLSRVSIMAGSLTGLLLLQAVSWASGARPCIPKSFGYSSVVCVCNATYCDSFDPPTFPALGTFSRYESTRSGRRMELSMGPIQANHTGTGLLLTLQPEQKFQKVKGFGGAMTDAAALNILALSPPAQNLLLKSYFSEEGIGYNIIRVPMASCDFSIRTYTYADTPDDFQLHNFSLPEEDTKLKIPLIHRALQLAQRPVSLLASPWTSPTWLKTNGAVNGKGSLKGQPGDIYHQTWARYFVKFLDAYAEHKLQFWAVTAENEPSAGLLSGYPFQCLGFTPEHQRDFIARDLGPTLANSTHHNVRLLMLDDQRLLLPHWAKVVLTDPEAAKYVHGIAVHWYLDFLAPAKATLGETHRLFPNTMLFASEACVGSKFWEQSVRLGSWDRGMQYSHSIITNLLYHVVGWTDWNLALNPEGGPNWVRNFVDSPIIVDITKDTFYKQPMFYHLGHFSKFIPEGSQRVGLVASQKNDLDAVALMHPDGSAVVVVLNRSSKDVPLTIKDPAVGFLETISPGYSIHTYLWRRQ
Summary of the method: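 Compounds titrated from 0.6 nM upwards against 0.2 nM enzyme in pH 5.9 citric acid/KH2PO4, taurocholate, tween-20; blue fluorogenic substrate 80 uM, 40 min room temperature, stopped and read Ex 365/Em 440 for AC50.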

[2] = AP1 Signaling Pathway (AID 357; active = well fitted curve in either direction with a large enough effect, not every such curve was filed as active;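 also: ME-180 reporter cells stimulated with EGF at its EC50 level; % is scaled to controls: 0 for no effect and ±100 for the full control effect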); conditions: ME-180 AP-1-bla reporter, EGF-induced, beta-lactamase ratio, 5 h; at 7.69 µM (top of the series) unless noted
Summary of the method: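 Titration-series screen for positive or negative modulators of EC50 EGF-induced signaling in ME-180 cells carrying an AP-1-driven beta-lactamase reporter. After 5 hours at 37 degrees Celsius, CCF4 460nm/530nm emission ratio gave %Activity; AC50 values derived.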

[3] = NFAT Signaling Pathway (AID 444; active = well fitted curve in either direction with a large enough effect, not every such curve was filed as active;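 also: carbachol stimulus at about its EC50 of 1 µM final; % is scaled to controls: 0 for no effect and ±100 for the full control effect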); conditions: Jurkat NFAT-bla M1, carbachol, beta-lactamase ratio, 5 h; at 7.69 µM (top of the series) unless noted
Summary of the method: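 Jurkat cells with NFAT-driven β-lactamase reporter and co-expressed M1 receptor, stimulated with carbachol (final 1 uM, ~EC50), compound titration, 5 h at 37 °C. CCF4 loaded 1 h at RT; 460/530 nm ratio gave %activity and AC50.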

[4] = Stat Signaling Pathway (AID 446; active = well fitted curve in either direction with a large enough effect, not every such curve was filed as active;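 also: ME-180 cervical cancer cells given 40 pM IL-6 alongside compound; SIE-controlled beta-lactamase reporter measured as 460/530 nm FRET emission ratio; % is scaled to controls: 0 for no effect and ±100 for the full control effect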); conditions: ME-180 SIE beta-lactamase reporter, IL-6 stimulated, 5 h; at 7.69 µM (top of the series) unless noted
Summary of the method: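 Screening format detects activators and inhibitors alike: ME-180 SIE-bla cells stimulated at 40 pM IL-6 for 5 hrs with compound, then dual-emission beta-lactamase read at 405 nm excitation.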

[5] = biological target: Glucocorticoid receptor (Homo sapiens) (UniProt P04150); assay: GR-GFP Redistribution (AID 450;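 active = compounds whose dose series gives a full or clear partial fitted curve of increased nuclear translocation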; also: potency is read from the fitted curve at half-maximal effect); conditions: U2OS GR-GFP nuclear translocation, laser cytometry, 2 h
Sequence of Glucocorticoid receptor (Homo sapiens) (P04150 whole entry, looked up, the tested form may be a part): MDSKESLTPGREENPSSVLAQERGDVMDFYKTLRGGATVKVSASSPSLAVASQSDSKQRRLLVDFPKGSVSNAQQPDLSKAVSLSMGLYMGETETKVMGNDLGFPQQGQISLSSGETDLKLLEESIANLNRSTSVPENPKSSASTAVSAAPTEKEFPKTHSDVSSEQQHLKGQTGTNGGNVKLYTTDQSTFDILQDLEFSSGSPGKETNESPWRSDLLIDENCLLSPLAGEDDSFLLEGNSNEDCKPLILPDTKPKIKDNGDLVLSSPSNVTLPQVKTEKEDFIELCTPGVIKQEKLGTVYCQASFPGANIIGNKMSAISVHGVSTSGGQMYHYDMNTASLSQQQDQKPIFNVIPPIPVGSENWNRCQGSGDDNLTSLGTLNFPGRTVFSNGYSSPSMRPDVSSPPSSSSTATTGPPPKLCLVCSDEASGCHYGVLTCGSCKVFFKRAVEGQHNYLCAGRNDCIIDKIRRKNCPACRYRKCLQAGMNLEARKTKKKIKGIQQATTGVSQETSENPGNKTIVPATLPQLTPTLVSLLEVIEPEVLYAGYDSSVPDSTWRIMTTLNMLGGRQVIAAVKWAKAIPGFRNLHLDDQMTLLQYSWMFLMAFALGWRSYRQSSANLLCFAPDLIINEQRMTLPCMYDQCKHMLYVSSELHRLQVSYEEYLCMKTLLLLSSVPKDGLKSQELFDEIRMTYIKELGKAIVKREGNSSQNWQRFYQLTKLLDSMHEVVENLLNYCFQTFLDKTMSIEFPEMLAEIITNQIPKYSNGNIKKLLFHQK

[6] = biological target: Glucocorticoid receptor (Homo sapiens) (UniProt P04150); assay: GR-EFC Redistribution (AID 451; calls by dose curve; also: potency is read from the fitted curve at half-maximal effect); conditions: CHO-K1 GR-EFC translocation, beta-gal luminescence, 2 h
Summary of the method: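 CHO-K1 cells expressing nuclear EA and GR-ED fragments of b-gal; compounds titrated up to 46 uM final, 2 h at 37 C. GR nuclear translocation read as complemented b-gal luminescence after 1 h RT detection.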

[7] = biological target: Mitogen-activated protein kinase 10 (Mus musculus) (UniProt Q61831); assay: JNK3 AlphaScreen Assay (AID 530; active = well fitted curve in either direction with a large enough effect, not every such curve was filed as active;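 also: kinase came from lysate of stimulated human HepG2 cells; signal reports phosphorylation of biotinylated GST-cJun 1-79 at Ser73 with 10 µM ATP; % is scaled to controls: 0 for no effect and ±100 for the full control effect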); conditions: JNK3 lysate, c-Jun phosphorylation; series mostly up to 57.1 µM
Summary of the method: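 Pre-activated (IL-1β/TNFα) JNK3 in HepG2 lysates phosphorylates biotin-GST-cJun(1-79), 10 uM ATP; anti-phospho-cJun(Ser73) AlphaScreen read at room temperature, pH 7.6 Tris buffer. Compounds pre-incubated 15 min as titrations.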

[8] = biological target: 3',5'-cyclic-AMP phosphodiesterase 4B (Homo sapiens) (UniProt Q07343); assay: qHTS Assay for Inhibitors of PDE-IV (AID 607; active = well fitted activation curve with a large enough effect in the main read-out, with a control signal flat, not every such curve was filed as active; also: % of control where 0% means no effect); conditions: HEK293 ACTOne CNG channel cells, membrane potential fluorescence; series mostly up to 22.9 µM
Sequence of 3',5'-cyclic-AMP phosphodiesterase 4B (Homo sapiens) (Q07343 whole entry, looked up): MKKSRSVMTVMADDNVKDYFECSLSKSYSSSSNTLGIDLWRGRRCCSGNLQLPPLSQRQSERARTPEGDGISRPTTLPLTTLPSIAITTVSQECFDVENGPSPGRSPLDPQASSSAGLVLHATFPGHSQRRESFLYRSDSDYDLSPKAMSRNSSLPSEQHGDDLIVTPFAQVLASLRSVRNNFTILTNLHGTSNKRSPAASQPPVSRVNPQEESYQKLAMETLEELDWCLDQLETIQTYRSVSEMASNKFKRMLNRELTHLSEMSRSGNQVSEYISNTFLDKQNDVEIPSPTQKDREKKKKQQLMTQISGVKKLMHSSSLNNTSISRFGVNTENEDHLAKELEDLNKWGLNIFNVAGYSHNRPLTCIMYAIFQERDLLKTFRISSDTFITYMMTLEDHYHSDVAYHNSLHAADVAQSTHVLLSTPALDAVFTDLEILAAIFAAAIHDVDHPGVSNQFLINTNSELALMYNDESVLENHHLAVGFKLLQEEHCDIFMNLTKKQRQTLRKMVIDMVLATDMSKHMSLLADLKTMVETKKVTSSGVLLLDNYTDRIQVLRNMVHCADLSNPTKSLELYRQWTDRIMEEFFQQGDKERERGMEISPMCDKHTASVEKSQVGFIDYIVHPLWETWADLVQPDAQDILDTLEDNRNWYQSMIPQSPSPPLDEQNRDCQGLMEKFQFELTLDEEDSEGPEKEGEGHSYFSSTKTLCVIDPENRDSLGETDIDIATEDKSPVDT
Summary of the method: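 The readout is membrane depolarisation from a cAMP-sensing CNG channel, detected with a potential dye at ex 535/em 590. Cells were HEK293-derived (endogenous PDE-IV) at 1000 cells/well, titrated up to 22.9 uM final.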

[9] = biological target: Dual specificity protein kinase CLK4 (Homo sapiens) (UniProt Q9HAZ1); assay: qHTS Assay for Inhibitors of CDC-like Kinase 4 (Kinase-Glo Assay) (AID 1770); conditions: recombinant Clk4, Kinase-Glo ATP depletion luminescence; series mostly up to 66.7 µM; also: nearly all actives have a fitted effect of over 65% in size; also: potency is read from the fitted curve at half-maximal effect
Sequence of Dual specificity protein kinase CLK4 (Homo sapiens) (Q9HAZ1 whole entry, looked up): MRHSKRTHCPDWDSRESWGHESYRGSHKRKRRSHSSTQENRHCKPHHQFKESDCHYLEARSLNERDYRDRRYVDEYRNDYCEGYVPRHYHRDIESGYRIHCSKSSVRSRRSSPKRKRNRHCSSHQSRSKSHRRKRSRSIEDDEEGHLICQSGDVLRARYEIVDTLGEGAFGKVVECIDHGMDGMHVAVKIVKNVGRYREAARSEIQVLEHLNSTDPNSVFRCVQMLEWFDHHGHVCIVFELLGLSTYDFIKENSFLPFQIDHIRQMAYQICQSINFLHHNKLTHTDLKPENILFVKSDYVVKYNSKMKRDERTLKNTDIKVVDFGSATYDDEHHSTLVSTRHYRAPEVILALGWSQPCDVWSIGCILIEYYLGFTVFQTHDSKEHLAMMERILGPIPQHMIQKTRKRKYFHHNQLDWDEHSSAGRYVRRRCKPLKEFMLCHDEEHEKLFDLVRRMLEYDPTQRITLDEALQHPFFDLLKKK
Summary of the method: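 Inhibition was judged from remaining ATP, measured by Ultra-Glo luciferase bioluminescence after Clk4 (25 nM) had acted on RS peptide at 1 uM ATP for 4.5 hours, room temperature.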

[10] = biological target: Dual specificity protein kinase CLK4 (Homo sapiens) (UniProt Q9HAZ1); assay: qHTS Assay for Inhibitors of CDC-like Kinase 4 (ADP-Glo Assay) (AID 1771); conditions: recombinant CLK4, ADP-Glo luminescence; series mostly up to 80 µM; also: nearly all actives have a fitted effect of over 70% in size; also: potency is read from the fitted curve at half-maximal effect
Summary of the method: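 25 nM Clk4 with 100 uM RS repeat peptide and 1 uM ATP (final) in buffer with 2 mM MgCl2, 0.5 mM EGTA, 2.5 mM DTT, 0.01% Triton X-100; 1 h at room temperature; ADP-Glo luminescence for ADP formed.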

[11] = biological target: Dual specificity protein kinase CLK4 (Homo sapiens) (UniProt Q9HAZ1); assay: qHTS Assay for Inhibitors of CDC-like Kinase 4 (ADP-FP Assay) (AID 1795); conditions: Transcreener ADP fluorescence polarization; series mostly up to 50 µM;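 also: recombinant human CLK4 phosphorylating RS repeat peptide at 1 µM ATP; % is scaled to controls: 0 for no effect and ±100 for the full control effect; nearly all actives have a fitted effect of over 60% in size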
Summary of the method: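 Inhibition of ADP formation by 6.25 nM Clk4 is measured using 1 uM ATP and 100 uM RS repeat peptide over one hour. Produced ADP displaces a fluorescent tracer from antibody, lowering polarization.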

[12] = biological target: Ubiquitin carboxyl-terminal hydrolase 1 (Homo sapiens) (UniProt O94782); assay: Inhibitors of USP1/UAF1: Pilot qHTS (AID 504865); conditions: purified USP1/UAF1, Ub-rhodamine cleavage fluorescence; series mostly up to 54.9 µM;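 also: rhodamine fluorescence freed from ubiquitin-rhodamine substrate followed over time; top concentration of the series differs between compounds; % is scaled to controls: 0 for no effect and ±100 for the full control effect; nearly all actives have a fitted effect of over 35% in size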
Sequence of Ubiquitin carboxyl-terminal hydrolase 1 (Homo sapiens) (O94782 whole entry, looked up): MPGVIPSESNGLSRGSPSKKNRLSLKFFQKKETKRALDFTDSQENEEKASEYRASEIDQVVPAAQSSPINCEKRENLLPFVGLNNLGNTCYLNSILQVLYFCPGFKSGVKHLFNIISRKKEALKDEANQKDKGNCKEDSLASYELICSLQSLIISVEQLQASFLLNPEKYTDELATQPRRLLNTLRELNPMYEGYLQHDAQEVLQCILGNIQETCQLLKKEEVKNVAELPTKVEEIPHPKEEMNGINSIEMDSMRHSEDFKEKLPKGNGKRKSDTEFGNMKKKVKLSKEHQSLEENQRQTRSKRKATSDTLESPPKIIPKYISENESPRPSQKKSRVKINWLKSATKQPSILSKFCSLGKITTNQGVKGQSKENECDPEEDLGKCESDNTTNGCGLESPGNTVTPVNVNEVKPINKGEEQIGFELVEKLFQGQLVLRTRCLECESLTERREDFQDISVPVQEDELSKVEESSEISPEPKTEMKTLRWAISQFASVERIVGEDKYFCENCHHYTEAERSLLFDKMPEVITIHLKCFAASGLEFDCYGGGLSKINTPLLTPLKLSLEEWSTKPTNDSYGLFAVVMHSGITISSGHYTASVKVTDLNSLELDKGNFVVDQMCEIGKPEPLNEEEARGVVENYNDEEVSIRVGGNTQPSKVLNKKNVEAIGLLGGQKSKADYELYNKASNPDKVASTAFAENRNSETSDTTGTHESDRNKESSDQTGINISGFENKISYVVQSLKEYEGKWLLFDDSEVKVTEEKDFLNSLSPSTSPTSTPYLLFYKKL
Summary of the method: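 Kinetic fluorescence assay: 1nM USP1/UAF1, 15 min compound preincubation, then 150nM Ub-Rho; 480/540 nm.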

[13] = Primary qHTS for small molecule stabilizers of the endoplasmic reticulum resident proteome: Secreted ER Calcium Modulated Protein (SERCaMP) assay (AID 1508630); conditions: SH-SY5Y GLuc-SERCaMP (Gaussia luciferase released on ER calcium loss) secretion, thapsigargin, luminescence; series mostly up to 38.4 µM; also: % is scaled to controls: 0 for no effect and ±100 for the full control effect
Summary of the method: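 GLuc-SERCaMP-expressing SH-SY5Y cells, pretreated 16 h with compound, are challenged with thapsigargin to empty ER calcium stores; after 4 h, coelenterazine is added directly to the medium and luminescence is imaged.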

[14] = biological target: Cytochrome P450 3A4 (Homo sapiens) (UniProt P08684); assay: qHTS Assay for Inhibitors and Substrates of Cytochrome P450 3A4 (AID 884); conditions: recombinant CYP3A4, Luciferin-PPXE luminescence; series mostly up to 57.1 µM; also: potency is read from the fitted curve at half-maximal effect; nearly all actives have a fitted effect of over 50% in size
Sequence of Cytochrome P450 3A4 (Homo sapiens) (P08684 whole entry, looked up): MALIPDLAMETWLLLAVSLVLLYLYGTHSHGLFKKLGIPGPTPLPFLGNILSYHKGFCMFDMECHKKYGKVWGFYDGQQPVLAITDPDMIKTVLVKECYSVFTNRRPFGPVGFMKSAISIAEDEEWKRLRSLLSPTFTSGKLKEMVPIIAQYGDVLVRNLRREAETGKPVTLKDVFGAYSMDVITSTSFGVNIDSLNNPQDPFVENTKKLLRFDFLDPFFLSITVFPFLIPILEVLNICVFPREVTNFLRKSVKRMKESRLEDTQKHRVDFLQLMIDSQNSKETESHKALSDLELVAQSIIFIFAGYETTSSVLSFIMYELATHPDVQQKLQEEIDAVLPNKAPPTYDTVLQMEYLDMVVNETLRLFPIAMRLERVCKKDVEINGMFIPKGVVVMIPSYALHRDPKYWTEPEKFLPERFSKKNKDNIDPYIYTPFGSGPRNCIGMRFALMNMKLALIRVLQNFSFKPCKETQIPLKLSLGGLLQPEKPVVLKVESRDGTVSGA
Summary of the method: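 20 nM human CYP3A4 with 25 uM Luciferin-PPXE (at KM) in 200 mM KPO4, preincubated 10 min with compound; NADPH regeneration started a 60 min RT reaction. Luciferin detected by luminescence, normalized to 57 uM ketoconazole as full inhibition.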

[15] = biological target: Cytochrome P450 3A4 (Homo sapiens) (UniProt P08684); assay: qHTS Assay for Activators of Cytochrome P450 3A4 (AID 885); conditions: recombinant CYP3A4, Luciferin-PPXE luminescence, 60 min; series mostly up to 57.1 µM; also: nearly all actives have a fitted effect of over 65% in size
Summary of the method: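 Steps: enzyme/substrate mix dispensed; compound added, 10 min RT; NADPH regeneration solution added, 60 min RT; luciferin detection buffer stops reaction; 20 min later luminescence measured.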

[16] = biological target: Cytochrome P450 2C19 (Homo sapiens) (UniProt P33261); assay: qHTS Assay for Inhibitors and Substrates of Cytochrome P450 2C19 (AID 899); conditions: recombinant CYP2C19, luciferin-H EGE luminescence; series mostly up to 57.1 µM; also: potency is read from the fitted curve at half-maximal effect; nearly all actives have a fitted effect of over 60% in size
Sequence of Cytochrome P450 2C19 (Homo sapiens) (P33261 whole entry, looked up): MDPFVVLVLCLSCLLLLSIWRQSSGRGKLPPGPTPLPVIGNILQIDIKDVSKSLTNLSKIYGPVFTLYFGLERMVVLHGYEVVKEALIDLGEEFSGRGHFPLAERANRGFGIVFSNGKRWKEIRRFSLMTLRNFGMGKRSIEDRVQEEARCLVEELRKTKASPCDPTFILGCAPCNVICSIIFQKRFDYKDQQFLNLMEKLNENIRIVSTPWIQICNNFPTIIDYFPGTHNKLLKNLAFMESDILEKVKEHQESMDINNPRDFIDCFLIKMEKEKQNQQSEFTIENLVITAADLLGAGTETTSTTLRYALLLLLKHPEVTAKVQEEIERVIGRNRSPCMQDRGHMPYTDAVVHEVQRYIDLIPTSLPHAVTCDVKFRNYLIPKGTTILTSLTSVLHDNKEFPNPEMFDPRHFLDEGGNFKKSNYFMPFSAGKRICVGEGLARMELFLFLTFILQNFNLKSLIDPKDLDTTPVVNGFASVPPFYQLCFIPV
Summary of the method: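 Luminescent read-out of luciferin formed from Luciferin-H EGE (10uM, equal to KM). Enzyme 5nM in 50mM KPO4; compound added, 10 min at 37C, then NADPH regenerating system for 60 min at 37C. Full inhibition defined by 57uM ketoconazole.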

COCCn1c(=O)c(-c2ccccc2)nc2cnc(N3CCOCC3)nc21
inactive: Potency [1] > 11.4 µM | activity change, negative = inhibition [2] -10.7% | activity change, negative = inhibition [3] 18.3% | activity, negative = inhibition [4] -4.75% | Potency [5] > 9.22 µM | Potency [6] > 46 µM | Potency [7] | Potency [8] | Potency [9] | Potency [10] | Potency [11] | Potency [12] | outcome [13]

COc1ccc(-c2nc3cnc(OC)nc3n(-c3ccccc3)c2=O)cc1
inactive: Potency [1] > 11.4 µM | activity change, negative = inhibition [2] -6.09% | activity change, negative = inhibition [3] 10.5% | activity, negative = inhibition [4] -1.78% | Potency [5] > 9.22 µM | Potency [6] > 46 µM | Potency [7] | Potency [8] | Potency [9] | Potency [10] | Potency [11] | Potency [12] | outcome [13]

Cc1cnc(CNc2ncncc2-c2cccc(NS(C)(=O)=O)c2)cn1
active: Potency [14] 3.16 µM
inactive: Potency [1] > 11.4 µM | activity change, negative = inhibition [2] 3.85% | activity change, negative = inhibition [3] -0.565% | activity, negative = inhibition [4] 13.1% | Potency [5] > 46 µM | Potency [7] | Potency [8] | Potency [15] | Potency [9] | Potency [10] | Potency [11] | Potency [12] | outcome [13]

COc1ccc(-c2nc3cnc(N(C)C)nc3n(CCC#N)c2=O)cc1
inactive: Potency [1] > 11.4 µM | activity change, negative = inhibition [2] -7.19% | activity change, negative = inhibition [3] -5.15% | Potency [6] > 46 µM | Potency [7] | Potency [8] | Potency [9] | Potency [10] | Potency [11] | Potency [12] | outcome [13]

COc1cccc(Cn2c(=O)c(-c3ccccc3)nc3cncnc32)c1
inactive: Potency [1] > 11.4 µM | activity change, negative = inhibition [2] -16.5% | activity change, negative = inhibition [3] -5.39% | activity, negative = inhibition [4] -11.9% | Potency [5] > 9.22 µM | Potency [6] > 46 µM | Potency [7] | Potency [8] | Potency [9] | Potency [10] | Potency [11] | Potency [12] | outcome [13]

COc1ncc2nc(C)c(=O)n(Cc3ccc(F)cc3)c2n1
inactive: Potency [1] > 11.4 µM | activity change, negative = inhibition [2] -12.3% | activity change, negative = inhibition [3] -2.65% | activity, negative = inhibition [4] -17.5% | Potency [5] > 9.22 µM | Potency [6] > 46 µM | Potency [7] | Potency [8] | Potency [9] | Potency [10] | Potency [11] | Potency [12] | outcome [13]

COc1ccccc1-c1cncnc1Nc1ccccc1
inactive: Potency [1] > 11.4 µM | activity change, negative = inhibition [2] -6.14% | activity change, negative = inhibition [3] -4.57% | activity, negative = inhibition [4] 5.08% | Potency [5] > 46 µM | Potency [6] > 46 µM | Potency [7] | Potency [8] | Potency [9] | Potency [10] | Potency [11] | Potency [12] | outcome [13]

CN(C)c1ncc2nc(-c3ccc(Cl)cc3)c(=O)n(CCC#N)c2n1
inactive: Potency [1] > 11.4 µM | activity change, negative = inhibition [2] 7.51% | activity change, negative = inhibition [3] 17.6% | activity, negative = inhibition [4] 17.6% | Potency [5] > 9.22 µM | Potency [6] > 46 µM | Potency [7] | Potency [8] | Potency [9] | Potency [10] | Potency [11] | Potency [12] | outcome [13]

FC(F)(F)c1ccccc1-c1cncnc1NCc1ccccc1
inactive: Potency [1] > 11.4 µM | activity change, negative = inhibition [2] -12.5% | activity change, negative = inhibition [3] -25.7% | activity, negative = inhibition [4] 8.04% | Potency [6] > 46 µM | Potency [7] | Potency [9] | Potency [10] | Potency [11] | Potency [12] | outcome [13]

COc1ccc(-c2nc3cnc(N(C)C)nc3n(C3CC3)c2=O)cc1
inactive: Potency [1] > 11.4 µM | activity change, negative = inhibition [2] -0.159% | activity, negative = inhibition [4] 24.2% | Potency [5] > 9.22 µM | Potency [6] > 46 µM | Potency [7] | Potency [8] | Potency [9] | Potency [10] | Potency [11] | Potency [12] | outcome [13]

COc1ccccc1-c1cc(N(C)Cc2ccco2)ncn1
inactive: Potency [1] > 11.4 µM | activity change, negative = inhibition [2] 28.4% | activity change, negative = inhibition [3] -15.8% | activity, negative = inhibition [4] 5.75% | Potency [5] > 46 µM | Potency [6] > 46 µM | Potency [7] | Potency [8] | Potency [11] | Potency [12] | outcome [13]
active: Potency [16] 3.98 µM | Potency [9] 28.2 µM | Potency [10] 35.5 µM

COc1cccc(Cn2c(=O)c(-c3cn(C)c4ccccc34)nc3cnc(N4CCOCC4)nc32)c1
inactive: Potency [1] > 11.4 µM | activity change, negative = inhibition [2] 5% | activity change, negative = inhibition [3] 7.78% | activity, negative = inhibition [4] 10.6% | Potency [5] > 9.22 µM | Potency [6] > 46 µM | Potency [7] | Potency [8] | Potency [9] | Potency [10] | Potency [11] | Potency [12] | outcome [13]

O=c1c(-c2ccc(F)cc2)nc2cncnc2n1Cc1ccccc1
inactive: Potency [1] > 11.4 µM | activity change, negative = inhibition [2] -5.88% | activity change, negative = inhibition [3] -16.1% | activity, negative = inhibition [4] 9.13% | Potency [5] > 9.22 µM | Potency [6] > 46 µM | Potency [7] | Potency [9] | Potency [10] | Potency [11] | outcome [13]
